The source made the active and inactive calls.

The target in one assay is Albumin (Bos taurus) (UniProt P02769). The assay is described as follows: compounds binding labelled BSA control protein – biochemical, small-molecule microarray, Alexa647 label, 635/667 nm fluorescence, artefact control for SMM control protein annotation, profiling panel (AID 1118).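 Further: score merges 667 nm emission intensity and signal-to-noise per printed compound spot.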 The following applies: BSA-A647 binding, fluorescence 635 nm, higher = more signal.
A short description of assay [1]: probe aXIP binding to arrayed compounds – biochemical, NeuroSMM set, 635/667 nm fluorescence, primary screen (AID 1119).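 Further: probe is the protein aXip251-270 applied at 1 µg/mL to compound-printed slides; binding of probe to printed compounds measured as 667 nm fluorescence plus signal to noise.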 Conditions: small-molecule microarray, higher = more signal, called active from +8 up or from −8 down.
Assay [2] is described as follows: probe aNOTCH3 binding on compound microarray – biochemical, small-molecule microarray, 635/667 nm fluorescence, primary screen (AID 1120).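 Further: probe is a biotin-tagged antibody raised against NOTCH3 rather than NOTCH3 protein; score merges spot fluorescence near 667 nm with spot signal to noise.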 The following applies: higher = more signal.
The nature of assay [3]: probe aNOTCH2 binding on compound microarray – biochemical, small-molecule microarray, 635/667 nm fluorescence, primary screen (AID 1121).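 Further: score merges feature fluorescence read at 667 nm with its signal to noise.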 Conditions: higher = more signal.
Assay [4] concerns the target Carbonic anhydrase 2 (Homo sapiens) (UniProt P00918). Put plainly: compounds binding carbonic anhydrase 2 – biochemical, small-molecule microarray, Alexa647-labelled CAII, profiling panel (AID 1122). Conditions: CAII-A647 binding fluorescence, higher = more signal.
Assay [5] is described as follows: COS7 lysate on small-molecule microarray, probe aHis, 635 nm (AID 1123).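 Further: z-score combines 667nm fluorescence intensity with signal-to-noise per printed compound spot.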 The following applies: COS7 cell lysate, fluorescence, higher = more signal.
A short description of assay [6]: probe aLAP1 signal on lysate-treated microarray – cell lysate, small-molecule microarray, COS7 lysate, primary screen (AID 1124).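 Further: lysate comes from COS7 cells expressing LAP1 and is applied at 0.3 µg/mL; score merges spot fluorescence near 667 nm with signal-to-noise over triplicate slides.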 Conditions: probe aLAP1, fluorescence, higher = more signal.
The subject of another assay is Sam68 (KHDRBS1). Put plainly: compounds binding KHDRBS1 protein – biochemical, small-molecule microarray, 635 nm fluorescence, primary screen (AID 1125).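 Further: score merges 667 nm channel intensity with signal to noise over triplicate slides.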 The following applies: higher = more signal.
The subject of assay [7] is Chordin-like protein 2 (CHRDL2). The assay is described as follows: compounds binding chordin-like 2 – biochemical, small-molecule microarray, 635 nm fluorescence, primary screen (AID 1126).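 Further: printed compound slides probed with Chrdl2 protein at 4 µg/mL for 1 h at 4 C; score merges 667 nm emission intensity with signal to noise over three replicate slides.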 Conditions: fluorescence 635 nm, higher = more signal.
In assay [8] the target is Concanavalin-A (Canavalia ensiformis) (UniProt P02866). Put plainly: compounds binding concanavalin A lectin – biochemical, small-molecule microarray, Alexa647 label, 635 nm, artefact control for SMM control protein annotation, primary screen (AID 1127).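 Further: z combines 667 nm emission intensity with signal-to-noise across three replicate slides.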 Conditions: ConA-A647 binding fluorescence, higher = more signal.
Chain of Concanavalin-A (Canavalia ensiformis) (P02866 whole entry, looked up): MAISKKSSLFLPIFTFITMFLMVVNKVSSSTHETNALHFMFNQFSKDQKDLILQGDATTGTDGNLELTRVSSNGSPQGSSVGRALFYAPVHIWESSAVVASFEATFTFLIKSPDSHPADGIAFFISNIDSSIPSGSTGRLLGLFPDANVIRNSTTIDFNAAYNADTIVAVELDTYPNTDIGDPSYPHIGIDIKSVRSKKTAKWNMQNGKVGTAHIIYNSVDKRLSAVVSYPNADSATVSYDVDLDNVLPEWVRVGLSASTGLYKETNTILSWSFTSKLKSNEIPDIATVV

Chain of Albumin (Bos taurus) (P02769 whole entry, looked up): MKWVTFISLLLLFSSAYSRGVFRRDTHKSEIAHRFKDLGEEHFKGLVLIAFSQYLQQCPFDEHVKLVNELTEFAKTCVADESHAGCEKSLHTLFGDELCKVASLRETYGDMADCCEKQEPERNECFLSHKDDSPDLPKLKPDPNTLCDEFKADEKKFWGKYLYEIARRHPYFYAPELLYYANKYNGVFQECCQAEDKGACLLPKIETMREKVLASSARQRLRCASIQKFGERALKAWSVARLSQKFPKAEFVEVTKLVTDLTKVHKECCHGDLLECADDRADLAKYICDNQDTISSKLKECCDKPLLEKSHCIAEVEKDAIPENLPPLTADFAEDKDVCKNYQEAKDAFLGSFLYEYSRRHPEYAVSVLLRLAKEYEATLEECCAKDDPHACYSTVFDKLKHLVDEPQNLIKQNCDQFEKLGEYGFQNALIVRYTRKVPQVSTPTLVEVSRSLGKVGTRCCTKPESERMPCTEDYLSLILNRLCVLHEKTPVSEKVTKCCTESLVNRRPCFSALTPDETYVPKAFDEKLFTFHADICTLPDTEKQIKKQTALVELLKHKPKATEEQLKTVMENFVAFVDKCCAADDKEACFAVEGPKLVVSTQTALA

Consider `CCOC(=O)[C@H](Cc1ccccc1)NC(=O)CCC1CC(OC(=O)NCCc2ccc(F)cc2)CC2(CCCC(COC(=O)NCCCN3CCCC3=O)O2)O1` (stereo not given in full), for which the composite z-score was 0.468 with Albumin (Bos taurus); 0.0479 in assay [2]; -0.078 in assay [3]; 0.0851 in [4]; 0.776 in [5]; 0.129 in assay [6]. The values for the composite z-score (in the assay on Sam68 (KHDRBS1); in assay [7]; in assay [8]) were 1.29, 0.294 and 1.1, respectively. For the same compound, the composite Z-score in assay [1] is 0.0773 (inactive).
On to `CC[C@@H](c1ccccc1)n1c(=O)n2n(c1=O)[C@H]1[C@H](O)[C@@H]3O[C@@H]3C(=O)[C@H]1CC2`, for which the composite z-score in the assay with Albumin (Bos taurus) is 0.208; in assay [2], -0.0745; in [3] it was -0.135; in assay [4], -0.245; in [5], -0.372; in assay [6], -0.262. In addition, the composite z-score with Sam68 (KHDRBS1) turned out to be 0.0274; in assay [7], 0.673; in [8], 0.576. Moreover, in assay [1], the composite Z-score was 0.214 (inactive).
`CC=CC1=C(CO)C(=O)[C@@H]2O[C@@H]2C1=O`: the composite z-score was -0.651 with Albumin (Bos taurus); -0.109 in assay [2]; -0.102 in assay [3]; 0.298 in assay [4]; -0.91 in [5]; -0.724 in [6]. For the same compound, the results for the composite z-score (in the assay with Sam68 (KHDRBS1); in [7]; in [8]) were -0.533, 1.45 and -0.579, respectively. The composite Z-score in [1] was 0.833 (inactive).
On to `COc1ccc(C#C[C@@H]2C=C[C@H](OC(C)=O)[C@@H](COC(C)=O)O2)cc1`, for which the composite z-score was 0.18 with Albumin (Bos taurus); -0.0077 in [2]; -0.153 in assay [3]; 0.61 in assay [4]; 0.759 in assay [5]; -0.019 in assay [6]. The composite z-score came to 0.112 with Sam68 (KHDRBS1), 0.867 in assay [7] and 0.536 in [8]. Also, in assay [1], the composite Z-score was -0.153 (inactive).
As to `CON=C[C@@H](NS(=O)(=O)c1ccc(C)cc1)[C@H](C)C=CCC(=O)OC`, the composite z-score with Albumin (Bos taurus) was -0.625; in assay [2], -0.0173; in assay [3] it was -0.14; in assay [4], -0.374; in assay [5] it was 0.0154; in assay [6] it was 0.22. The results for the composite z-score (with Sam68 (KHDRBS1); in assay [7]; in assay [8]) were -1.35, 1.26 and -0.0082, respectively. The composite Z-score in assay [1] is -0.722 (inactive).
As to `CCOC(=O)NN=C1C[C@@H](O)[C@@H](O)[C@@H]2[C@@H]3C(=O)N(c4ccc(F)cc4F)C(=O)[C@@H]3CC[C@@H]12`, the composite z-score with Albumin (Bos taurus) is 0.66; in assay [2], -0.144; in assay [3] it was -0.156; in assay [4], -0.103; in assay [5] it was 0.218; in [6], 0.196. Also, the composite z-score with Sam68 (KHDRBS1) was 0.591; in assay [7], 0.312; in assay [8], 0.307. The composite Z-score in assay [1] is 0.16 (inactive).
For the compound `CC(=O)OC[C@H]1O[C@H](CC=NO[C@H](C)c2cn([C@H](CO)Cc3ccccc3)nn2)C=C[C@@H]1OC(C)=O`, the composite z-score is 0.376 with Albumin (Bos taurus); 0.108 in assay [2]; -0.0482 in assay [3]; -0.0934 in assay [4]; 0.154 in assay [5]; 0.0588 in assay [6]. Also, the composite z-score amounted to 1.29 in the assay on Sam68 (KHDRBS1), 0.41 in [7] and 0.597 in assay [8]. Moreover, in [1], the composite Z-score is -0.0641 (inactive).
`O=C1[C@H]2[C@H]3[C@H](O)[C@H](O)CC(=NOC[C@@H](O)COCc4ccco4)[C@@H]3CC[C@H]2C(=O)N1C[C@@H]1CCCO1`: the composite z-score is 0.63 with Albumin (Bos taurus); -0.0345 in assay [2]; -0.0986 in [3]; -0.267 in assay [4]; 0.155 in assay [5]; 0.174 in assay [6]. The composite z-score is 0.902 in the assay with Sam68 (KHDRBS1), 1.53 in assay [7] and -0.281 in assay [8]. Further, the composite Z-score in assay [1] was 0.381 (inactive).
Consider `CO[C@H]1COC(=O)[C@@H](C)COC(=O)[C@@H](OCc2ccccc2)C=C[C@@H]1C`, for which the composite z-score with Albumin (Bos taurus) was -0.858; in assay [2] it was -0.103; in assay [3], -0.115; in assay [4], -0.369; in assay [5] it was -0.194; in assay [6] it was -0.259. The composite z-score is -0.234 in the assay on Sam68 (KHDRBS1), 0.159 in assay [7] and -0.459 in assay [8]. The composite Z-score in assay [1] was -0.535 (inactive).
Take `CO[C@H]1COC(=O)CCC[C@@H](C)[C@H](OC)COC(=O)[C@@H]2CCCN2C(=O)CC=C[C@@H]1C`: the composite z-score with Albumin (Bos taurus) is -0.695; in assay [2], -0.0074; in [3], -0.132; in [4], -0.465; in assay [5], -0.776; in assay [6] it was 0.324. The composite z-score in the assay on Sam68 (KHDRBS1) was -0.113; in assay [7], 1.46; in [8], -0.232. The composite Z-score in assay [1] is 0.215 (inactive).
With `CCOC(=O)NN=C1C[C@@H](O)[C@@H](O)[C@@H]2[C@@H]3C(=O)N(c4cccc(Oc5ccccc5)c4)C(=O)[C@@H]3CC[C@@H]12`, the composite z-score with Albumin (Bos taurus) was 0.736; in assay [2] it was -0.152; in assay [3], -0.167; in [4] it was 0.58; in assay [5], 0.263; in assay [6] it was 0.142. Also, the composite z-score in the assay on Sam68 (KHDRBS1) is -0.114; in [7], -0.0646; in [8] it was -0.245. Also, in assay [1], the composite Z-score was -0.147 (inactive).
As to `CCOC(=O)NN=C1C[C@@H](O)[C@@H](O)[C@@H]2[C@@H]3C(=O)N(Cc4ccccc4)C(=O)[C@@H]3CC[C@H]12`, the composite z-score with Albumin (Bos taurus) was -0.182; in [2] it was -0.183; in assay [3], -0.174; in assay [4], 0.542; in assay [5], 0.307; in assay [6], -0.4. In addition, the composite z-score with Sam68 (KHDRBS1) was -0.0882; in assay [7], 0.194; in assay [8], 1.12. In addition, the composite Z-score in assay [1] is -0.374 (inactive).
With `COc1cccc([C@@H]2Oc3ccc(OC)cc3C(=O)[C@H]2O)c1`, the composite z-score is 0.78 in the assay with Albumin (Bos taurus); -0.0377 in [2]; -0.119 in assay [3]; 0.445 in assay [4]; -0.279 in assay [5]; 0.158 in assay [6]. For the same compound, the composite z-score worked out at 0.325 in the assay on Sam68 (KHDRBS1), 0.488 in assay [7] and 0.711 in assay [8]. In addition, the composite Z-score in [1] is 0.0773 (inactive).

The values above are taken from PubChem BioAssay.
